From PubChem
Pf growth 96h: P. falciparum growth inhibition at 96 hours; P. falciparum luciferase reporter growth, 96 h; Potency, µM (titrated, usually from 28.7 µM), for the others: top-dose activity change, negative = inhibition, most hits filed as inhibitors; hit rate 6.9% among 320,000; also: potency is read from the fitted curve at half-maximal effect; % is scaled to controls: 0 for no effect and ±100 for the full control effect
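Infected RBCs, 2% Hct / 0.05% parasitemia final; luciferase-reporter P. falciparum; cpd 96 h, 37 C, 5% CO2; luciferase detection reagent; luminescence.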
SARS PLpro yeast: inhibitors of SARS-CoV papain-like protease in yeast; Potency, µM (top dose mostly 32.9 µM), inactives show at the highest dose activity, positive = growth rescue, usual class: activators; S. cerevisiae expressing SARS-CoV PLpro, growth rescue; hit rate 0.19% among 330,000; calls by dose curve; also: potency is read from the fitted curve at half-maximal effect; 0% is about no effect; nearly all actives have a fitted effect of over 55% in size
HCMV inh: blocks human cytomegalovirus replication; HFF cells, HCMV-luciferase reporter, 72 h; active compounds read low; hit rate 4.5% among 410,000; activity change, negative = inhibition, % at 57.5 µM; in the data active = activity change below about -60%; inconclusive = no clear call, values can overlap the other calls; inactive = above about -39%; also: % is scaled to controls: 0 for no effect and ±100 for the full control effect
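Cell-based, HFFs, 1000 cells/well, 16 h 37C; cpds in DMSO + HCMV-luc, MOI 1 PFU/cell; 72 h 37C; OneGlo luminescence after 5 min RT; norm. to buffer vs Salinomycin 10uM.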
HCV inhibitor: blocks hepatitis C virus | Huh7.5.1 HCVcc-Cre infection, luciferase reporter, 44 h | Potency, µM (highest dose often 41.8 µM), inactives show at the top dose activity change, negative = inhibition, actives largely listed as inhibitors | hit rate 3.4% among 340,000; also: potency is read from the fitted curve at half-maximal effect; % is scaled to controls: 0 for no effect and ±100 for the full control effect
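A cell-based infection assay in which seeded cells (1,000 per well) receive test compound after 4 h, are inoculated with HCVcc-Cre at approximately 0.5 moi, and are incubated 44 h before luminescence detection.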
Sm TGR inh: S. mansoni TGR enzyme inhibition | AID 485364 | purified TGR, DTNB reduction, TNB absorbance 405 nm | Q962Y6 | Potency, µM (top dose mostly 114 µM), for the others: at the highest dose activity change, negative = inhibition, most hits filed as inhibitors | hit rate 3% among 360,000; also: potency is read from the fitted curve at half-maximal effect; % is scaled to controls: 0 for no effect and ±100 for the full control effect; nearly all actives have a fitted effect of over 60% in size
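TGR 20 nM + NADPH 100 uM (dispensed conc.), cpd preinc 15 min RT; start with NADPH (500 uM addition) then DTNB (15 mM addition). Kinetic TNB absorbance, 405 nm filter. Four-parameter Hill fit across titration.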
Pf growth 48h: P. falciparum growth inhibition at 48 hours (one generation); P. falciparum luciferase growth in erythrocytes, 48 h; Potency, µM (doses to about 28.7 µM), for the others: at the top dose activity change, negative = inhibition, most hits filed as inhibitors; hit rate 5.9% among 310,000; also: potency is read from the fitted curve at half-maximal effect; % is scaled to controls: 0 for no effect and ±100 for the full control effect
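Luciferase-expressing P. falciparum in infected erythrocytes (2% hematocrit, 0.1% parasitemia final) in RPMI 1640/0.5% Albumax were exposed to compound for 48 hours at 37 C, 5% CO2; growth read as luminescence.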
* = called active by the depositor; i = inactive; ? = inconclusive; / = no result given; [ ] = another dose, or the depositor's remark. In the library only some 15% were active in any assay of this set; here they are far more common. Unless noted, calls follow the shape of the dose curve; as a rule, active = well fitted curve in the direction sought with a large enough effect; inconclusive = small, poorly fitted or top-dose-only effect, or another doubt; inactive = no such curve, though single readings can be large; an effect the other way counts as inactive or inconclusive.

SMILES | Pf growth 96h | SARS PLpro yeast | HCMV inh | HCV inhibitor | Sm TGR inh | Pf growth 48h
O=C1C(=C(c2ccccc2)N2CCOCC2)Cc2ccccc21 | / | / | -99.0* | / | / | /
Cc1ccc(-c2cc(C(=O)NCC(c3ccccc3)N(C)C)c3ccccc3n2)o1 (stereo not given) | / | -1.4% | ? | -18.6% | / | /
Cc1[nH]c2ccccc2c1C(Nc1nccs1)c1ccncc1 (stereo not given) | ? | -3.6% | 80.1 | 0.4% | 39.8µM* | -17.6%
Cc1cccc(NC(=O)C(c2ccccc2Cl)N2CCOCC2)c1 (stereo not given) | 14.7µM* | -1.1% | 38.8 | 9.9% | -3.9% | 11.7µM*
CCN(CC)C(=O)C1CCCN(c2ccc([N+](=O)[O-])cc2[N+](=O)[O-])C1 (stereo not given) | 3.4% | -0.4% | ? | -14.9% | -8.9% | -4.6%
COC(=O)c1ccccc1NC(=O)CSc1nc(-c2ccccc2)cc(C(F)(F)F)n1 | / | / | -25.7 | / | -0.1% | /
COc1cc(/C=C2\SC(=Nc3ccccc3)NC2=O)cc(Cl)c1O | 6.57µM* | -1.0% | -3.8 | -25.3% | -12.5% | 0.0%
COc1ccc(C(=O)CSc2nnc(CNC(=O)c3ccccc3F)n2C)cc1OC | -8.2% | 1.3% | 56.3 | 6.4% | -3.4% | -15.3%
O=C(N/C(=C\c1cccc([N+](=O)[O-])c1)C(=O)N(CCO)CCO)c1ccco1 | -10.8% | 0.3% | -30.4 | 2.2% | / | 4.2%
COc1ccc(C(=O)NCc2ccc3c(c2)CCN3C(C)=O)c(OC)c1 | / | / | -15.4 | / | -3.9% | /
CCC(Cc1ccccc1)NC(=O)CCn1cccc1 (stereo not given) | 5.86µM* | -1.7% | 10.7 | ? | -30.9% | 12.6%
CC(C)N1CCc2c(sc(NC(=O)CCc3ccccc3)c2C(N)=O)C1 | ? | -0.9% | -36.9 | ? | -18.8% | ?
CCn1c(Sc2ccc([N+](=O)[O-])cn2)nnc1-c1ccco1 | -18.4% | 0.0% | -85.7* | ? | -33.6% | ?
COc1ccc(C=NNc2ccc([N+](=O)[O-])cn2)cc1 | / | / | 50.9 | 29.6% | / | /
Cc1cccc(NC(=O)[C@H](Cc2c[nH]c3ccccc23)NC(=O)[C@@H]2Cc3ccccc3CN2)c1 | 11.7µM* | -8.9% | / | 3.98µM* | 7.8% | 8.28µM*
Cc1nn(CC(=O)NCCc2ccccc2)c(=O)c2ccccc12 | -14.9% | -0.5% | 14.8 | 3.6% | -2.8% | 16.6%
COc1ccc(NC(=O)/C(=C/c2cccnc2)NC(=O)c2cccs2)cc1 | 4.15µM* | -0.7% | -25.8 | 7.9% | -7.3% | -6.3%
CCC(=O)N(Cc1ccc(C)cc1)Cc1cc2cc3c(cc2[nH]c1=O)OCO3 | 18.7% | 8.9%[6.58 µM] | 19.4 | 0.9% | -4.4% | /
Cc1noc(C)c1CSCC(=O)N1CCN(c2ccc(F)cc2)CC1 | 8.3% | -0.6% | -60.3* | ? | -8.2% | -4.2%
Cn1c(=O)c2c(-c3ccccc3)n(Cc3ccccn3)cc2n(C)c1=O | / | -4.8% | 8.8 | 9.4% | 28.2µM* | 2.5%
CCCn1c(SCC(=O)Nc2cc(C(=O)O)ccc2C)nc2sc3c(c2c1=O)CCC3 | 5.1% | -7.7% | 13.7 | 7.2% | -12.0% | 1.9%
COCCCn1c(-c2ccc(OC)cc2)cc(C(=O)NC2CCCCCCC2)c1C | 14.7µM* | -42.5% | -64.5* | ? | -18.0% | 13.1µM*
CC(C)c1ccc(NC(=O)C2CCC(CNC(=O)[C@@H]3Cc4ccccc4CN3)CC2)cc1 (stereo not given in full) | -4.8% | -3.0% | 0.0 | 14.1µM* | -13.6% | ?
c1ccc2c(OCCCCN3CCOCC3)cccc2c1 | -20.3% | -1.9% | -30.3 | -7.9% | 2.6% | 13.7%
Cn1c(=O)oc2cc(S(=O)(=O)CCC(=O)NCc3ccc(Cl)cc3)ccc21 | / | / | -0.7 | / | -3.6% | /
SMILES | Pf growth 96h | SARS PLpro yeast | HCMV inh | HCV inhibitor | Sm TGR inh | Pf growth 48h
CCOC(=O)c1c(-c2ccc(-c3ccccc3)cc2)csc1NC(=O)c1cccc(N2C(=O)CCC2=O)c1 | 5.22µM* | 3.2% | ? | 0.0% | -4.0% | -2.3%
CCOC(=O)c1cc(C(C)(C)C)oc1CNC(=O)c1c(C)oc2c1CCCC2 | ? | -10.0% | -33.6 | ? | -20.3% | 14.7µM*
COc1cc(C(=O)NC2CCN(C)CC2)ccc1Nc1ncc2c(n1)N(CCc1ccccc1)CCC(=O)N2C | / | / | -77.6* | -48.5% | / | /
COc1cccc2cc(-c3nc(-c4ccccc4F)no3)c(=O)oc12 | / | / | -32.7 | / | 0.1% | /
COc1ccc(CC(=O)n2[nH]c(=O)ccc2=O)cc1OC | 23.1% | 0.5% | 44.6 | 2.0% | 0.562µM* | 9.9%
CC(Oc1ccc(F)cc1)C(=O)Nc1ccc2ccccc2c1 (stereo not given) | 34.6% | 6.9% | -66.6* | ? | 9.2% | /
C[C@@]12C(=O)N(CC3CCCO3)CC(=O)N1[C@H]1c3cc(Cl)ccc3OC[C@@H]1[C@@H]2c1ccccc1 (stereo not given in full) | / | -3.8% | 15.6 | 1.1% | / | /
COc1ccc(NC(=O)c2nnn(CC(=O)Nc3ccc4c(c3)OCO4)c2N)cc1OC | ? | -2.3% | 6.2 | ? | 0.2% | 31.1%
CSc1nc(S(C)(=O)=O)nc2[nH]c(=O)[nH]c12 | / | / | -33.6 | 43.6% | / | /
COc1ccc(N2CC(C(=O)Nc3ccccc3C(=O)NCc3ccco3)CC2=O)cc1 (stereo not given) | -16.5% | 0.5% | 10.5 | -20.1% | -6.8% | ?
CCOC(=O)c1cc(NC(=O)c2ccccc2)c(=O)n2c1oc1ccccc12 | -32.0% | 0.2% | -71.1* | 6.9% | 11.3% | 13.2%
CCc1ccc(Nc2cc(=O)n(C3CCCCC3)c(=O)[nH]2)cc1 | -9.3% | -4.9% | 3.5 | ? | -0.5% | 0.147µM*
CC/C(=N/Nc1ccc(Cl)cc1)c1cnnc(SC)n1 | ? | -1.0% | 0.6 | -20.3% | -19.6% | ?
Cc1ccc(NC(=O)CN(C)S(=O)(=O)c2ccc3c(c2)CCC(=O)N3)c(C)c1 | / | / | -0.5 | / | -7.8% | /
Cc1ccc(S(=O)(=O)NC(=O)NC2CCCCC2)cc1 | -8.7% | / | / | / | / | -5.8%
CCc1ccc(-c2cc(C)no2)cc1S(=O)(=O)NCc1ccc(OC)c(OC)c1 | -5.7% | -1.6% | -11.0 | ? | -7.4% | 2.1%
O=C1NC(=O)C(=Cc2ccc3c(c2)OCO3)C(=O)N1 | 9.28µM* | -0.1% | 5.3 | / | 0.2% | 10.2%
COC(=O)C1=C(CS(=O)(=O)c2cc(OC)ccc2OC)NC(=O)NC1c1ccc(O)c(OC)c1 (stereo not given) | 10.4µM* | 6.0% | -2.5 | 17.7% | 0.6% | 15.6%
O=C(CSc1nnc(-c2ccco2)o1)c1ccc[nH]1 | i | -1.0% | -13.7 | ? | 28.2µM* | 275.2%
COc1ccc(OC)c(CNC(=O)c2nn(-c3ccc(OC)c(Cl)c3)c(=O)c3c2c2ccccc2n3C)c1 | / | / | 13.9 | / | 5.4% | /
COc1ccc(-c2nc3ccccc3s2)cc1NC(=O)c1ccccc1OC | / | / | 49.5 | / | 9.7% | /
O=c1c2c(-c3cccs3)csc2ncn1-c1ccc(Br)cc1 | ? | -12.9% | -2.9 | ? | -19.1% | ?
